The target of assay [1] is T1, Serine/threonine-protein kinase Nek9 (Homo sapiens) (UniProt Q8TD19).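 Further: each value is a mean percent inhibition of NEK9.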
T1 sequence (whole entry): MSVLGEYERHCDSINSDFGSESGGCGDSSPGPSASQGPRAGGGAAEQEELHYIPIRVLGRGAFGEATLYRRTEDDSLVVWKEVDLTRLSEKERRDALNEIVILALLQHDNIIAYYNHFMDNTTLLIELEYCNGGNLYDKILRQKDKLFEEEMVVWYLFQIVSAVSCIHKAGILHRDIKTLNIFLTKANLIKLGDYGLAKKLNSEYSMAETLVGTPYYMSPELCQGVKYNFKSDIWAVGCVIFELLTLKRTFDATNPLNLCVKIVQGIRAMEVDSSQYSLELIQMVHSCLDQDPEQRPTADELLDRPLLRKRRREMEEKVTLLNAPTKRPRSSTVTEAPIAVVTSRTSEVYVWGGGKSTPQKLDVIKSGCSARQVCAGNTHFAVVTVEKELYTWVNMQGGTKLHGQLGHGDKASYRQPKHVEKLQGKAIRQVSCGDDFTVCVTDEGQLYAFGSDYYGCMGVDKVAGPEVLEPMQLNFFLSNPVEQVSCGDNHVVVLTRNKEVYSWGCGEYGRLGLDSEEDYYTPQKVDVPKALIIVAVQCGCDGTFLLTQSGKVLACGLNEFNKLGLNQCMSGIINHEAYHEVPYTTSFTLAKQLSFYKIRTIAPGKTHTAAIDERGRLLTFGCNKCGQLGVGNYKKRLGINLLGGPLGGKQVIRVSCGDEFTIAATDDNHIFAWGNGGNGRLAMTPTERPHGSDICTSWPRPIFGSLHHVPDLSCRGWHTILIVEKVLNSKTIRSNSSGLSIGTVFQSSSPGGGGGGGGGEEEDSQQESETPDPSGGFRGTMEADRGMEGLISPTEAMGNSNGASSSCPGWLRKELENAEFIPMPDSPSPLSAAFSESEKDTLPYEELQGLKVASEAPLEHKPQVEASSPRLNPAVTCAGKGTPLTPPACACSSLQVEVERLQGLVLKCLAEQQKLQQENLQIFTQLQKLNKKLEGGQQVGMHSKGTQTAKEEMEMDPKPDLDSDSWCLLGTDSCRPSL
Conditions: at 1 µM.

The target in assay [2] is Serine/threonine-protein kinase PLK1 (Homo sapiens) (UniProt P53350). Conditions: at 0.1 µM.
For assay [3] the target is unchanged. Conditions: at 1 µM.
In assay [4] the target is T2, Dual specificity protein kinase TTK (Homo sapiens) (UniProt P33981).
T2 sequence (whole entry): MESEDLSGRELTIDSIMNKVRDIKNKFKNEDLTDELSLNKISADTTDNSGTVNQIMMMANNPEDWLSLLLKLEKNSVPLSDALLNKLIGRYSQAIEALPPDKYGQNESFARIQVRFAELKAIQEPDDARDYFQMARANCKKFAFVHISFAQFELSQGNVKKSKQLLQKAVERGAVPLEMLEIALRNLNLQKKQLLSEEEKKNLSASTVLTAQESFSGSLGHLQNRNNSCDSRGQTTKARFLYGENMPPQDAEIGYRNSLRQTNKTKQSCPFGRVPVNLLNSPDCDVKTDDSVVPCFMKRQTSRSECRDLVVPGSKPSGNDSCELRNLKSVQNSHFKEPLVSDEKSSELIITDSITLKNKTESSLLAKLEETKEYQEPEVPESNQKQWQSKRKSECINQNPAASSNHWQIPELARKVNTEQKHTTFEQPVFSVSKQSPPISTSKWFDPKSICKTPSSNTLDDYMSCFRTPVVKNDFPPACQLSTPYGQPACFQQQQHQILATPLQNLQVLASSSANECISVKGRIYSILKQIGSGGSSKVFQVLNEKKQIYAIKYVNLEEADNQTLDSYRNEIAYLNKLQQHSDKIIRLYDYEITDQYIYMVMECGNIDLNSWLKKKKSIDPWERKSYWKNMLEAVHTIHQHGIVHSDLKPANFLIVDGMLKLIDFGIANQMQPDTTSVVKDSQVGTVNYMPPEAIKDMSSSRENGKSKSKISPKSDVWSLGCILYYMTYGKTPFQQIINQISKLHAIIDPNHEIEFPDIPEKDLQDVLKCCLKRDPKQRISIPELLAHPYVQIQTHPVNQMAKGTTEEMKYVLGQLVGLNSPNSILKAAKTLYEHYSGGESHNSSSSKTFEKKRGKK
The note with it: at 0.1 µM.

Assay [5] concerns T3, Receptor-type tyrosine-protein kinase FLT3 (Homo sapiens), P36888 [D835Y].
T3 sequence (whole entry): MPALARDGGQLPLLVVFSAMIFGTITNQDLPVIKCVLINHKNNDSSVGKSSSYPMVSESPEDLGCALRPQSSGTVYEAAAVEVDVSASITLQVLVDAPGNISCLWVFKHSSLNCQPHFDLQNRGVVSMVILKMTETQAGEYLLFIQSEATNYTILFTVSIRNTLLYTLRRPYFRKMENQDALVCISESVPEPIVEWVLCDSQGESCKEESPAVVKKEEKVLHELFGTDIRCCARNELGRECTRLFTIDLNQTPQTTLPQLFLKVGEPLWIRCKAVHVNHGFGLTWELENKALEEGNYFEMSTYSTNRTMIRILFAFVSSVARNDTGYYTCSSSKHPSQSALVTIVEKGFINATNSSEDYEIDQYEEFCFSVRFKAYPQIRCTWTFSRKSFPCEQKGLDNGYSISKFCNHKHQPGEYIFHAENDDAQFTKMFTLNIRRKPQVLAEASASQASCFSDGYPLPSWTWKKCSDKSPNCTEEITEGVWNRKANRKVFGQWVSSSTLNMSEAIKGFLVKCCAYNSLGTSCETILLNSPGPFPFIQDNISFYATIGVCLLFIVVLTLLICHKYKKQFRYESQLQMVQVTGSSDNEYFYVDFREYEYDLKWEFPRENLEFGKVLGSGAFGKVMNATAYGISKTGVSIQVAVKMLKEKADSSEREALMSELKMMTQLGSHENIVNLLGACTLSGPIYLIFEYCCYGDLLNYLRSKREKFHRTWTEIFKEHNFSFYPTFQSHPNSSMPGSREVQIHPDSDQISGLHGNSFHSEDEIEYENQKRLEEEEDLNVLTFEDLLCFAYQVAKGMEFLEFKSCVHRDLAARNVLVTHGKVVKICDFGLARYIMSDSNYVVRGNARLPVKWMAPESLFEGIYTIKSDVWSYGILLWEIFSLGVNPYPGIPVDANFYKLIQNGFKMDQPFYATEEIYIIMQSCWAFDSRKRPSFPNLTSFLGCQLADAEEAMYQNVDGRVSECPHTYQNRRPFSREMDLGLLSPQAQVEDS
The note with it: at 1 µM.

The target of assay [6] is Vascular endothelial growth factor receptor 3 (Homo sapiens) (UniProt P35916). The note with it: at 0.1 µM.
The target is the same in assay [7]. Conditions: at 1 µM.
In assay [8] the target is Macrophage colony-stimulating factor 1 receptor (Homo sapiens) (UniProt P07333). Conditions: at 0.1 µM.
For assay [9] the target is unchanged. The note with it: at 1 µM.
Assay [10] addresses Tyrosine-protein kinase Fyn (Homo sapiens) (UniProt P06241). The note with it: at 0.1 µM.
The target is the same in assay [11]. Conditions: at 1 µM.
Assay [12] concerns the target Tyrosine-protein kinase HCK (Homo sapiens) (UniProt P08631). The note with it: at 0.1 µM.
Assay [13] shares this target. The note with it: at 1 µM.
For assay [14], the target named is Insulin-like growth factor 1 receptor (Homo sapiens) (UniProt P08069). Conditions: at 0.1 µM.
Assay [15] has the same target. The note with it: at 1 µM.
Assay [16] addresses Insulin receptor (Homo sapiens) (UniProt P06213). Conditions: at 0.1 µM.
Assay [17] shares this target. Conditions: at 1 µM.
In assay [18] the target is Insulin receptor-related protein (Homo sapiens) (UniProt P14616). Conditions: at 0.1 µM.
The target is the same in assay [19]. The note with it: at 1 µM.
Assay [20] has as its target T4, Tyrosine-protein kinase ITK/TSK (Homo sapiens) (UniProt Q08881).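 Further: mean percent inhibition of ITK from the GSK PKIS screen.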
T4 sequence (whole entry): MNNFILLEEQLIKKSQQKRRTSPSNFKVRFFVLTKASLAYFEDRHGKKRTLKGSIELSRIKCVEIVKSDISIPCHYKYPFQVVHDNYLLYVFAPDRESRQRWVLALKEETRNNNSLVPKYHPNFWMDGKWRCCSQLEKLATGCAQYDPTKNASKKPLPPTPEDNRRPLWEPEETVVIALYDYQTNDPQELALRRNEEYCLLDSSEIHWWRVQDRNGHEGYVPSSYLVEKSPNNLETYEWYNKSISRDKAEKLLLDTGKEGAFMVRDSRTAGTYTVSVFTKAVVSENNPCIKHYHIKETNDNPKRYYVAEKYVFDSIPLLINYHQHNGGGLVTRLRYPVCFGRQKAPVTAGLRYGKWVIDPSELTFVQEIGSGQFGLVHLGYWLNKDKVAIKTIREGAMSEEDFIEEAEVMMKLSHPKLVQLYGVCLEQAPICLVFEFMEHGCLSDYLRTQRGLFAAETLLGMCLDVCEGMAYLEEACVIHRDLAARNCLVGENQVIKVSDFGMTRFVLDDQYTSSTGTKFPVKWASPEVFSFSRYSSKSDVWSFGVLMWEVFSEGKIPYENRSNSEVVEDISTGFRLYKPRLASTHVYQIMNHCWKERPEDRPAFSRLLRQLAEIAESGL
Conditions: at 0.1 µM.

We go through six compounds from ChEMBL document CHEMBL1961873, “Compounds: GSK PKIS; Assays: Nanosyn kinase panel” (2012).

Usually inhibition stands for the relative decrease from the control value, in per cent.

Tyrosine-protein kinase HCK (Homo sapiens), sequence (P08631 2-526 limits assumed): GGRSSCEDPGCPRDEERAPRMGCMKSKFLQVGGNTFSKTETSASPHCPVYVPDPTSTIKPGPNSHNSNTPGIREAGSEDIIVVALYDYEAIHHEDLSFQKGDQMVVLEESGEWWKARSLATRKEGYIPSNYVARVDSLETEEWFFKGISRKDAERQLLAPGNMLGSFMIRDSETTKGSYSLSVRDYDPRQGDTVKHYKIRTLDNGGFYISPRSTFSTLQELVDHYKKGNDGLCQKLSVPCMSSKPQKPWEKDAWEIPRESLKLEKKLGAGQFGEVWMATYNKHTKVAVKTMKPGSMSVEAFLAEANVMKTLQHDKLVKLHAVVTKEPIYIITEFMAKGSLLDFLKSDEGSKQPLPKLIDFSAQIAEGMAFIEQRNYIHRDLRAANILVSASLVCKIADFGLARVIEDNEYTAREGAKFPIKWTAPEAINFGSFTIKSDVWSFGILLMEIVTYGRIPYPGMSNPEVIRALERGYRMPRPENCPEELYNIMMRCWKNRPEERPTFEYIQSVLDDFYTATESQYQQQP
Vascular endothelial growth factor receptor 3 (Homo sapiens), sequence (P35916 whole entry): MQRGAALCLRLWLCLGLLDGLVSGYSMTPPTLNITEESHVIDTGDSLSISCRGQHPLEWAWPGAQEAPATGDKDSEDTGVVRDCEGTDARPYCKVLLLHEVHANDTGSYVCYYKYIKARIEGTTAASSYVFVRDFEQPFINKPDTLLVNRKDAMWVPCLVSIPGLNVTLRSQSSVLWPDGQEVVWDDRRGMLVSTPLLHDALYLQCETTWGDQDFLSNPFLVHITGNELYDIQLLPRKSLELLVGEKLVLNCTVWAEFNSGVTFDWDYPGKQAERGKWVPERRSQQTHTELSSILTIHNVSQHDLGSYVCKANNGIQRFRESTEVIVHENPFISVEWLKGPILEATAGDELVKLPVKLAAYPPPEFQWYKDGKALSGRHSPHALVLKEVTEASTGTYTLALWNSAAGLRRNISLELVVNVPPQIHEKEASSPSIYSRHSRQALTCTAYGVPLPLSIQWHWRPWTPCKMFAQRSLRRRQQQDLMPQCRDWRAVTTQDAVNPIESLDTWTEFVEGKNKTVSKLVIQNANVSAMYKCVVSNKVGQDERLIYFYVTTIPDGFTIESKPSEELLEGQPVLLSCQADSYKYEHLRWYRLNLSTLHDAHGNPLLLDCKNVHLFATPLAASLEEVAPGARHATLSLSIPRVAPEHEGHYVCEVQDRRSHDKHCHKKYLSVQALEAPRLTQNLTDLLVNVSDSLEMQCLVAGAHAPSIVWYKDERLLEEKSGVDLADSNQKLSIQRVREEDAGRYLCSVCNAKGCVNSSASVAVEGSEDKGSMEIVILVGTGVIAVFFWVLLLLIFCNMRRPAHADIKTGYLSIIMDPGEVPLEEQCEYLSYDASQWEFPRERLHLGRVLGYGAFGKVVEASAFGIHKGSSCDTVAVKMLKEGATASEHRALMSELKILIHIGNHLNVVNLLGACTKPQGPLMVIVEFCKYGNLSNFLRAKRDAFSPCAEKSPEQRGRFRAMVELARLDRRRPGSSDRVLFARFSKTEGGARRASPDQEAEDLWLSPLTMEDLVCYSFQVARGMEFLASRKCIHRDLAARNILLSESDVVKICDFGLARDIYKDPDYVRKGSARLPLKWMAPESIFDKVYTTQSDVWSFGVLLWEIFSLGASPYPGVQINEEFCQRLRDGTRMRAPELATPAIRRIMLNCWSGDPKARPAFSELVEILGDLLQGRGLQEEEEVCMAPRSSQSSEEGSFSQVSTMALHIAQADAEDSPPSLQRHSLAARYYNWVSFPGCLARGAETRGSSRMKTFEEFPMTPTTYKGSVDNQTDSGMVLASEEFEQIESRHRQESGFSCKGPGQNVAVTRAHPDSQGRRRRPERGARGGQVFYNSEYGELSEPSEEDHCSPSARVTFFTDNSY
Macrophage colony-stimulating factor 1 receptor (Homo sapiens), sequence (P07333 whole entry): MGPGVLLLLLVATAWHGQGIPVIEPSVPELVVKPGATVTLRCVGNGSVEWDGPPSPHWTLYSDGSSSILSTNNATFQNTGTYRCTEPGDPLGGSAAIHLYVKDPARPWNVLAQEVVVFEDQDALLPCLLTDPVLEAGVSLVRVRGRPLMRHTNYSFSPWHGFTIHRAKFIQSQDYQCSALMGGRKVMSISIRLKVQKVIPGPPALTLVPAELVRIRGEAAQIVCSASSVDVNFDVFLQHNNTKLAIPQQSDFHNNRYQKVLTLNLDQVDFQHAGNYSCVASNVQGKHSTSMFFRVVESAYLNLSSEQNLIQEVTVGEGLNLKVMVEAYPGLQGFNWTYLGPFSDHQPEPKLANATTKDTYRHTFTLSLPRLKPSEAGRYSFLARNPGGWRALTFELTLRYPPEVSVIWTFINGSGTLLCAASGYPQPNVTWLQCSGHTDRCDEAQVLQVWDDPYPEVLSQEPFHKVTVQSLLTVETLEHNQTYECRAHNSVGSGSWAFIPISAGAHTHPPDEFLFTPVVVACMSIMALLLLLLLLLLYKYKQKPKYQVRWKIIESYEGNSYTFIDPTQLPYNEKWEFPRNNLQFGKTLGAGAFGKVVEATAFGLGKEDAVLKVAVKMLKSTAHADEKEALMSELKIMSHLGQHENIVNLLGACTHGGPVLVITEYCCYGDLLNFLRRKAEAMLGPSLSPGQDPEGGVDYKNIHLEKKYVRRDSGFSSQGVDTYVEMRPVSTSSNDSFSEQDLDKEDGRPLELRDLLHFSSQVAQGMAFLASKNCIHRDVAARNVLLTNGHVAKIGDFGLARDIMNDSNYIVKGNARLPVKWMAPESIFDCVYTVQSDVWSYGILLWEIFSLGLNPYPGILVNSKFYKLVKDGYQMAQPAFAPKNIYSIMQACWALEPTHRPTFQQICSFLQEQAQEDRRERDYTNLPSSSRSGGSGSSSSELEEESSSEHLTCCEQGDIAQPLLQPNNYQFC
Insulin receptor-related protein (Homo sapiens), sequence (P14616 27-742 limits assumed): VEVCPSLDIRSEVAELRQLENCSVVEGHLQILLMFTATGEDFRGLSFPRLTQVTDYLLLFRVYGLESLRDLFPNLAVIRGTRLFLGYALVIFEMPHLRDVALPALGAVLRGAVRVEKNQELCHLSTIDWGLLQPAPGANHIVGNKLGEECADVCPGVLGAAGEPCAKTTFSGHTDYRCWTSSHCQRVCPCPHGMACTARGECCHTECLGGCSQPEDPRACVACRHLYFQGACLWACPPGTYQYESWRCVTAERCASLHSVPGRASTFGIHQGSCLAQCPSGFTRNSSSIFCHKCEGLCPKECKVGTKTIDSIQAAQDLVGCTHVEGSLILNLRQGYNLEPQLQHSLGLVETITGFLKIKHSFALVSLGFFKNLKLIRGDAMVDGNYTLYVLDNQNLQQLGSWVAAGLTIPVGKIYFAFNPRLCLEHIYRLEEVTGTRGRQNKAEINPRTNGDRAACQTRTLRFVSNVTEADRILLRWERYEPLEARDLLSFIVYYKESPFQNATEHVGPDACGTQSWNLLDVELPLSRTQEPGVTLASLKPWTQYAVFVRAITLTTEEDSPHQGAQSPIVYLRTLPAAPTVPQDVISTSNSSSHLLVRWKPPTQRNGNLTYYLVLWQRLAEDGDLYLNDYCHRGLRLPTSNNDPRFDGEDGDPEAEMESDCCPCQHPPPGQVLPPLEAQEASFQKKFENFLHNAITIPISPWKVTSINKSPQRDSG
Insulin receptor-related protein (Homo sapiens), sequence (P14616 747-1297 limits assumed): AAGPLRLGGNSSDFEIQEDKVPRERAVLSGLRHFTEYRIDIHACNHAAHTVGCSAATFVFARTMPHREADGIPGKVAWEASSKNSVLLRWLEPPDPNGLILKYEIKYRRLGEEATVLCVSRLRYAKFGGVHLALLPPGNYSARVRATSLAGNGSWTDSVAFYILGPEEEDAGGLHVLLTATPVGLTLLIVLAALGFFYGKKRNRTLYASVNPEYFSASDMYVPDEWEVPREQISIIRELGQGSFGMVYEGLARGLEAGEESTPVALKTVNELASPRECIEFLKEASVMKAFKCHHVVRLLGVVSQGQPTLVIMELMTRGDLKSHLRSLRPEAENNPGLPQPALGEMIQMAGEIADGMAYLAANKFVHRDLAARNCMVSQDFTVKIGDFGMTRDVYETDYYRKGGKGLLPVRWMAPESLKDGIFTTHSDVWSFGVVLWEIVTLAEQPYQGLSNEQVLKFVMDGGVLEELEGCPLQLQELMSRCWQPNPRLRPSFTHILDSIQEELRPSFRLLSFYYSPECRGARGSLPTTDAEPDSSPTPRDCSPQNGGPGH
Serine/threonine-protein kinase PLK1 (Homo sapiens), sequence (P53350 whole entry): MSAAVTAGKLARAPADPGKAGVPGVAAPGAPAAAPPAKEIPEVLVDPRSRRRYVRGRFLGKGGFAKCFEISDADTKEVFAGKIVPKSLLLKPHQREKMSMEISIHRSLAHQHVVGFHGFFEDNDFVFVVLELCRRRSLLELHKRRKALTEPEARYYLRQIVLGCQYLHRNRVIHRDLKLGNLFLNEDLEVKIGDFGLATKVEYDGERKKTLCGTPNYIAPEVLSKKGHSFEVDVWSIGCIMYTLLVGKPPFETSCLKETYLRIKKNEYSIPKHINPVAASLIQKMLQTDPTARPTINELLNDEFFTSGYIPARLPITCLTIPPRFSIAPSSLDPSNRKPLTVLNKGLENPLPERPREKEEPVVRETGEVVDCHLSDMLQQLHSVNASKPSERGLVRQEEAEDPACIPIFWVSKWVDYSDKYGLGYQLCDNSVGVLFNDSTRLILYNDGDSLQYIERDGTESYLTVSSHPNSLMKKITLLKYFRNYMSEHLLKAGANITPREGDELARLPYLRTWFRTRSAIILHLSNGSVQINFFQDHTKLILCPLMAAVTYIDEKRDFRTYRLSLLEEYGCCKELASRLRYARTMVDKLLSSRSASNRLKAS

In the case of `O=C1NC(=O)C(c2ccc(Cl)cc2)=C1Nc1ccc(Cl)c(C(=O)O)c1`, the inhibition in [1] was -2.24%; in assay [2], -1.32%; in assay [3] it was -2.04%; in assay [4] it was -4.32%; in assay [5] it was 2.75%; in assay [6], 1.23%. Besides, the inhibition was determined as 6.6% in assay [7]; 0.6% in [8]; 2.16% in [9]; 2.16% in [10]; 0.57% in assay [11]; 0.67% in assay [12]. The inhibition in assay [13] was 3.62%; in assay [14], 0.06%; in assay [15], -0.55%; in assay [16], 2.24%; in [17], 2.54%; in [18], -0.43%. Also, the inhibition in assay [19] was -1.7%; in assay [20], -0.06%.
`CCn1c(-c2nonc2N)nc2ccncc21`: the inhibition in assay [1] amounted to 5.33%; in [2] it was 1.68%; in assay [3], 2.44%; in assay [4] it was 3.2%; in [5] it was 0.13%; in assay [6], 2.12%. The inhibition in assay [7] was 2.74%; in [8], 0.3%; in assay [9], 0%; in assay [10] it was 2.62%; in assay [11] it was -0.65%; in assay [12], 3.79%. For the same compound, the inhibition in assay [13] was 3.12%; in [14], -0.2%; in assay [15], 1.25%; in [16] it was 3.48%; in [17] it was 5.38%; in [18], -0.17%. Moreover, the figures for the inhibition in assay [19] and in assay [20] were -0.42% and 0.26%, respectively.
`NCc1ccc(-c2nc(-c3ccc(Cl)c(O)c3)c(-c3ccncc3)[nH]2)cc1`: the inhibition in [1] is -0.05%; in [2], 4.25%; in assay [3] it was 2.1%; in [4], 2.08%; in assay [5] it was 1.57%; in assay [6] it was 19.7%. The inhibition was determined as 69% in assay [7]; 0.23% in [8]; 5.68% in assay [9]; 5.91% in assay [10]; 31.8% in assay [11]; 12.9% in assay [12]. The inhibition was 55.1% in [13]; -0.62% in assay [14]; -0.25% in assay [15]; 0.74% in assay [16]; 2.07% in assay [17]; -0.06% in [18]. Further, the inhibition in assay [19] was -1.54%; in assay [20] it was 0.2%.
As for `Nc1nc(-c2ccccn2)c(-c2ccc3ncccc3n2)s1`, the inhibition was determined as 6.84% in assay [1]; 2.47% in assay [2]; 2.12% in [3]; 4.02% in assay [4]; 8.59% in [5]; 1.06% in assay [6]. In addition, the inhibition in assay [7] was 2.46%; in assay [8], 2.04%; in [9], 4.58%; in [10], -1.79%; in assay [11], -0.24%; in assay [12], 2.25%. In addition, the inhibition in assay [13] was determined as 6.89%; in assay [14] it was 3.05%; in [15], 3.2%; in assay [16], 2.46%; in [17], 1.2%; in assay [18], 2.58%. Moreover, the values for the inhibition in assay [19] and in assay [20] were 2.92% and 1.05%, respectively.
As to `COc1ccc(-c2ccncc2)cc1C(N)=O`, the inhibition turned out to be 2.67% in [1]; 5.64% in [2]; 6.97% in assay [3]; 5.37% in [4]; 3.51% in assay [5]; 3.2% in [6]. The inhibition came out at 2% in [7]; 2.6% in assay [8]; 5.33% in assay [9]; 2.01% in assay [10]; 3.66% in assay [11]; 6.67% in assay [12]. In addition, the inhibition stood at 9.92% in assay [13]; 3.69% in [14]; 4.13% in assay [15]; 9.09% in assay [16]; 6.94% in [17]; 2.71% in assay [18]. Besides, the inhibition in [19] turned out to be 2.24%; in [20], 1.95%.
For `Nc1ncnc2occ(-c3ccc(NC(=O)Nc4cccc(C(F)(F)F)c4)cc3)c12`, the inhibition in assay [1] was 17.9%; in assay [2], 4.84%; in assay [3], 5.99%; in assay [4] it was 7.86%; in assay [5] it was 34.6%; in assay [6], 53%. The inhibition came out at 99.6% in assay [7]; 98.1% in assay [8]; 78% in assay [9]; 3.58% in assay [10]; 19.9% in [11]; 12% in assay [12]. The inhibition in [13] stood at 48.8%; in [14], 14.6%; in [15], 15.5%; in assay [16], 3.28%; in [17] it was 10.5%; in [18], 2.2%. Besides, the inhibition in assay [19] was 5.07%; in [20], 0.99%.
